# Activity calls are given as the source filed them. Unless noted, no rule for the calls is given here.
# What was measured:
# [1] = tested on: Wnt5a (protein binding on small-molecule microarray); experiment: Wnt5a binders on small-molecule microarray, primary screen, biophysical, 635/667 nm fluorescence (AID 1142); settings: 635 nm fluorescence, higher = more signal;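 also: fluorescence read at 667 nm with signal to noise per printed feature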
# [2] = cell viability in Huh7 cells, primary screen, cytotoxicity control for HCV replication inhibitor project, CellTiter-Glo luminescence, basal, 48 h (AID 1143); settings: Huh7 HCV replicon, higher = more signal, called active from +8 up or from −8 down;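 also: Huh7 hepatoma cells carrying a hepatitis C replication reporter with no stimulus; test concentration not given here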
# [3] = P. aeruginosa biofilm formation inhibitors, primary screen, PAO1 strain, BacTiter-Glo luminescence, LB-PBS (AID 1144); settings: 12 h, higher = more signal
# [4] = CREB reporter modulators without forskolin, primary screen, cell-based, PC12, CRE-LacZ reporter, unstimulated (AID 1145); settings: no forskolin, luminescence, 4.5 h, higher = more signal, called active from +8 up or from −8 down
# [5] = CREB reporter modulators under forskolin, primary screen, cell-based, PC12, CRE-LacZ reporter, forskolin-stimulated (AID 1146); settings: luminescence, 4.5 h, higher = more signal, called active from +8 up or from −8 down;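 also: PC12 cells with 6xCRE LacZ reporter stimulated by forskolin 10 µM; beta-galactosidase reporter signal reflecting CREB driven transcription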
# [6] = target: Streptavidin (Streptomyces avidinii) (UniProt P22629); experiment: streptavidin binders on small-molecule microarray, primary screen, artefact control for SMM compound annotation, biophysical, 635/667 nm fluorescence (AID 1147); settings: streptavidin binding, higher = more signal;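 also: signal reflects streptavidin binding to arrayed compounds as a control protein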
# Chain of Streptavidin (Streptomyces avidinii) (P22629 whole entry, looked up): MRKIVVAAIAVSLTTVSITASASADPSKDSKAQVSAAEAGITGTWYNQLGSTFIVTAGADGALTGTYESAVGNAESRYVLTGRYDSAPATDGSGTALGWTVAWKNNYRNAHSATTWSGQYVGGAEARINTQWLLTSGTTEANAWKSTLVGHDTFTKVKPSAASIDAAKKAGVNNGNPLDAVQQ
# [7] = small-molecule binders of probe aInhba, primary screen, biochemical, small-molecule microarray, 635/667 nm fluorescence (AID 1148); settings: higher = more signal;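 also: score merges 667nm spot fluorescence with signal-to-noise for antibody binding to printed compounds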
# Torsin-1A (Homo sapiens) [8] = target: Torsin-1A (Homo sapiens) (UniProt O14656); experiment: torsin A binders from cell lysate, primary screen, small-molecule microarray, wild-type, 635/667 nm (AID 1149); settings: COS7 hTOR1A-WT lysate, 635 nm fluorescence, higher = more signal
# Chain of Torsin-1A (Homo sapiens) (O14656 whole entry, looked up): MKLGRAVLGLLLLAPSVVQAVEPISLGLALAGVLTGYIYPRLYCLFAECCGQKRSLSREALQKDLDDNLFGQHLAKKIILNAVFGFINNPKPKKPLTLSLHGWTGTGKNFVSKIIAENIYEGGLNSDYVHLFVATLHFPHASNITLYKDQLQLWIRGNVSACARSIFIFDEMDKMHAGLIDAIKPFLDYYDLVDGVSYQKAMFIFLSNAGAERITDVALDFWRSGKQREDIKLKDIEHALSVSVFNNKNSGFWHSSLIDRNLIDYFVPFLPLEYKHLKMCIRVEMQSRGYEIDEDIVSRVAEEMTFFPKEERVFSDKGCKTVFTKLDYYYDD
# Torsin-1A (Homo sapiens) [9] = target: Torsin-1A (Homo sapiens) (UniProt O14656); experiment: small-molecule binders of mutant TOR1A in lysate, primary screen, cell lysate, small-molecule microarray, COS7 lysate, 635/667 nm fluorescence (AID 1150); settings: COS7 hTOR1A mutant lysate, 635 nm fluorescence, higher = more signal;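 also: score pools 667 nm emission and signal to noise measuring lysate protein binding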
# [10] = tested on: Sonic hedgehog protein (Shh); experiment: small-molecule binders of Shh protein, primary screen, biochemical, small-molecule microarray, 635/667 nm fluorescence (AID 1151); settings: small-molecule microarray binding, 635 nm fluorescence; higher = more signal;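 also: Shh protein binding to compounds spotted on small-molecule microarray slides; score combines spot fluorescence intensity with signal-to-noise across triplicate slides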
# [11] = E. coli DRC41 culture turbidity changes, primary screen, E. coli filamentation inducer project, strain DRC41, OD650, 48 h (AID 1152);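 also: E. coli MC1000 strain DRC41 lacking acrAB efflux pump and sulA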; settings: E. coli DRC41 (acrAB sulA), higher = more signal, called active from +8 up or from −8 down
# [12] = small-molecule binders of probe aLefty1, primary screen, biochemical, small-molecule microarray, 635/667 nm fluorescence (AID 1153); settings: higher = more signal;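 also: score merges spot fluorescence with signal-to-noise ratio from the scanned slide images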
# [13] = PSAC antagonists in infected red cells, primary screen, cell-based, P. falciparum Indochina, OD700, 1 h (AID 1154); settings: P. falciparum Indochina infected RBC osmotic lysis, higher = more signal, called active from +8 up or from −8 down
# [14] = PSAC antagonists in infected red cells, primary screen, cell-based, P. falciparum Indochina, OD700, 2 h (AID 1155);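 also: lysis reports solute entry through the parasite surface anion channel PSAC; channel blockers reduce lysis of infected cells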; settings: P. falciparum Indochina infected erythrocytes, osmotic lysis OD700; higher = more signal, called active from +8 up or from −8 down
# [15] = osmotic lysis modulators in infected erythrocytes, primary screen, PSAC antagonist project, cell-based, P. falciparum Indochina, OD700, 3 h (AID 1156); settings: higher = more signal, called active from +8 up or from −8 down
# [16] = PSAC antagonists in infected red cells, primary screen, cell-based, P. falciparum Indochina, OD700, 18 h (AID 1157); settings: P. falciparum Indochina infected erythrocytes, osmotic lysis OD700, 18 h; higher = more signal, called active from +8 up or from −8 down
# [17] = modulators of S6 phosphorylation in cells, primary screen, cell-based, A549, cytoblot, luminescence, serum-stimulated (AID 1158); settings: A549 phospho-S6 cytoblot, 5 h, higher = more signal;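 also: serum-stimulated A549 lung adenocarcinoma cells; signal is phosphorylated S6 detected by cytoblot immunostaining with HRP secondary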
# [18] = target: NADPH oxidase 2 (Homo sapiens) (UniProt P04839); experiment: NOX2-dependent H2O2 signal modulators, primary screen, NOX inhibitor project, cell-based, HEK293-NOX2, PMA-stimulated, Amplex Red fluorescence (AID 1159); settings: 45 min, higher = more signal, called active from +8 up or from −8 down; also: test concentration not given here
# Chain of NADPH oxidase 2 (Homo sapiens) (P04839 whole entry, looked up): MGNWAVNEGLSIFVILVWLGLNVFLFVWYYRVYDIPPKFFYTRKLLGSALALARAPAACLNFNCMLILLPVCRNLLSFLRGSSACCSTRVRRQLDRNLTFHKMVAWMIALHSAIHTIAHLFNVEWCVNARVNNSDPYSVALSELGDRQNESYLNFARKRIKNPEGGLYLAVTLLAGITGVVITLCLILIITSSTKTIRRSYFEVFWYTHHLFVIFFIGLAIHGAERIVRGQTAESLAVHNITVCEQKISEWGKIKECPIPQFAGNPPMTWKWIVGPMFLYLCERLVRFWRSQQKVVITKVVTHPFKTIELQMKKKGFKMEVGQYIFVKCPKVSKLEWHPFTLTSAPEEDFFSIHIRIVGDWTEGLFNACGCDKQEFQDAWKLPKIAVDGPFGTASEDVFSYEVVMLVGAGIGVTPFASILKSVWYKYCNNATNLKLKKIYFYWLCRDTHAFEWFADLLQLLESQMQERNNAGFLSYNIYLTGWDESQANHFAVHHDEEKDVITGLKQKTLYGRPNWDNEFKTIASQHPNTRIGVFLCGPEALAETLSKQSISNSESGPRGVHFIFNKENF
# [19] = target: NADPH oxidase 4 (Homo sapiens) (UniProt Q9NPH5); experiment: NOX4-dependent H2O2 signal modulators, primary screen, NOX inhibitor project, cell-based, HEK293-NOX4, tetracycline-induced, Amplex Red fluorescence (AID 1160); settings: 45 min, higher = more signal, called active from +8 up or from −8 down
# Chain of NADPH oxidase 4 (Homo sapiens) (Q9NPH5 whole entry, looked up): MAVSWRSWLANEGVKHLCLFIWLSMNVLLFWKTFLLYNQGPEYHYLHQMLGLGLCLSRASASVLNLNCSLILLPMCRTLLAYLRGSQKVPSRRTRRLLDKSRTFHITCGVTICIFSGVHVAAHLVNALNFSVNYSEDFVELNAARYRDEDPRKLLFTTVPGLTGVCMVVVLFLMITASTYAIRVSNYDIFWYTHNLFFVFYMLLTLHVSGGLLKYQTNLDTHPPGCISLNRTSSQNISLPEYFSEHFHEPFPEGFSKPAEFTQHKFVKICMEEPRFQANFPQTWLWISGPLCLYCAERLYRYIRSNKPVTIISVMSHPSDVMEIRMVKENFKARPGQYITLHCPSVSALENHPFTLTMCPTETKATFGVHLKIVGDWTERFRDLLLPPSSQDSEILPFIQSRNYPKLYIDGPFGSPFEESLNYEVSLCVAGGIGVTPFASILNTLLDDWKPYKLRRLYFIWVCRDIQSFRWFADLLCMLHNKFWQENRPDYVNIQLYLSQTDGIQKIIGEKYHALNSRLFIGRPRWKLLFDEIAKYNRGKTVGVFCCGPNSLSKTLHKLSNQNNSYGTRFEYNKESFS
# [20] = target: NADPH oxidase 5 (Homo sapiens) (UniProt Q96PH1); experiment: NOX5-dependent H2O2 signal modulators, primary screen, NOX inhibitor project, cell-based, HEK293-NOX5, Amplex Red fluorescence (AID 1161); settings: HEK293-NOX5, ionomycin, 45 min, higher = more signal
# Chain of NADPH oxidase 5 (Homo sapiens) (Q96PH1 whole entry, looked up): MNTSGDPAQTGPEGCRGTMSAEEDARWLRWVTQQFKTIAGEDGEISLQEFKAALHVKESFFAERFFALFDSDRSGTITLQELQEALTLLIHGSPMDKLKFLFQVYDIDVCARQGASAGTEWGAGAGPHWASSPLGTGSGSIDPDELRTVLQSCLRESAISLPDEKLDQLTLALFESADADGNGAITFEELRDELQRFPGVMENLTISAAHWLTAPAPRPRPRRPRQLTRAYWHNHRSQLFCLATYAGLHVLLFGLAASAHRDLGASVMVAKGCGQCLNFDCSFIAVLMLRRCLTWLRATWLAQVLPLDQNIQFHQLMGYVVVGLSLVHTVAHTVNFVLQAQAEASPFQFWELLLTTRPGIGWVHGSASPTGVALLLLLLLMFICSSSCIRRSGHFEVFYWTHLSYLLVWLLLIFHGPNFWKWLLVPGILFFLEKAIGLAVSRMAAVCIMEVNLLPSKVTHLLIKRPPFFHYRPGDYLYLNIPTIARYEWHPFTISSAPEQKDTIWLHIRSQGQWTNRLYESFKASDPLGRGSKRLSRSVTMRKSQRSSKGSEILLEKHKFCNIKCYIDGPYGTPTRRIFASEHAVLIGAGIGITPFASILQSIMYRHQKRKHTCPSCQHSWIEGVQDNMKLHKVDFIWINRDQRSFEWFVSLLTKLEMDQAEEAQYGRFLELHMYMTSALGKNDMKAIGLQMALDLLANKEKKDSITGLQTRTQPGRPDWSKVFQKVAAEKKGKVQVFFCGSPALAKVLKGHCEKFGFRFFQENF
Compound,composite z-score [1],z-score [2],z-score [3],z-score [4],z-score [5],composite z-score [6],composite z-score [7],composite z-score (Torsin-1A (Homo sapiens) [8]),composite z-score (Torsin-1A (Homo sapiens) [9]),composite z-score [10],z-score [11],composite z-score [12],z-score [13],z-score [14],z-score [15],z-score [16],z-score [17],z-score [18],z-score [19],z-score [20]
COC(=O)[C@@]1(Cc2ccc(OC)cc2)[C@H]2c3cc(C(=O)N4CCCC4)n(CCn4cc([N+](=O)[O-])nc4C)c3C[C@H]2CN1C(=O)c1ccccc1,1.94,-0.798 (inactive),-0.245 (inactive),0.779 (inactive),0.861 (inactive),2.22,1.84,-0.236,1.75,-0.455,-2.21 (inactive),2.16,2.38 (inactive),0.0212 (inactive),0.217 (inactive),0.543 (inactive),-0.108,0.54 (inactive),-1.39 (inactive),-2.54
CC(C)(C)OC(=O)CC[C@@]1(C(=O)NCCN2CCOCC2)N=C(c2ccc(OCCCO)cc2)O[C@@H]1c1ccccc1CN=[N+]=[N-],-0.119,0.0704 (inactive),-0.495 (inactive),-0.277 (inactive),0.54 (inactive),1.01,-0.0494,-0.428,0.467,-0.919,-0.936 (inactive),-0.0255,24.4 (active),11.3 (active),0.0031 (inactive),1.21 (inactive),-0.464,0.73 (inactive),1.46 (inactive),1.54
NC(=O)N1C(=O)C2C(C1=O)C1C=C(CCCO)C2C(C2CC2)N1Cc1sc2ccccc2c1Cl (stereo not given),0.588,-0.205 (inactive),0.0825 (inactive),0.261 (inactive),-0.654 (inactive),0.526,-0.0371,0.842,0.82,0.726,0.4 (inactive),0.105,13.4 (active),2.12 (inactive),0.394 (inactive),1.07 (inactive),0.125,2.74 (inactive),0.923 (inactive),-0.549
C=CCC(OC(C)=O)[C@@H]1[C@@H](N(Cc2cccc3ccccc23)C(=O)c2ccc(-c3ccccc3)cc2)c2cc(OCCCO)ccc2N1C(=O)Cc1ccc2ccccc2c1 (stereo not given in full),-0.0281,-0.182 (inactive),0.0777 (inactive),-0.141 (inactive),0.0677 (inactive),0.911,0.0108,-0.175,-0.337,0.068,-0.662 (inactive),-0.0164,0.36 (inactive),0.35 (inactive),-0.428 (inactive),0.309 (inactive),-0.242,-1.49 (inactive),1.15 (inactive),0.311
COCCOC(=O)N1C(=O)[C@@]2(c3cc(C#CCNC(N)=O)ccc31)[C@H](C(=O)Nc1nc3ccccc3s1)[C@H]1C(=O)O[C@H](c3ccccc3)[C@H](c3ccccc3)N1[C@@H]2c1ccccc1OCCO,0.553,-2.11 (inactive),-0.264 (inactive),-0.465 (inactive),-0.154 (inactive),0.158,0.152,0.508,0.0351,1.82,1.14 (inactive),0.646,2.15 (inactive),0.215 (inactive),0.483 (inactive),-1.08 (inactive),2.18,1.41 (inactive),0.695 (inactive),0.934
C=CCC(OC(C)=O)[C@@H]1[C@@H](N(Cc2cc3ccccc3o2)C(=O)c2cccc3ccccc23)c2cc(OCCCO)ccc2N1C(=O)c1ccc2ccccc2n1 (stereo not given in full),0.0394,-1.35 (inactive),-0.399 (inactive),2.6 (inactive),-0.273 (inactive),0.0002,-0.0131,0.866,-0.661,0.151,0.595 (inactive),-0.239,1.53 (inactive),0.26 (inactive),0.266 (inactive),0.506 (inactive),0.231,0.889 (inactive),-0.605 (inactive),-1.64
C=CCNC(=O)[C@H]1[C@@H]2C(=O)O[C@@H](c3ccccc3)[C@@H](c3ccccc3)N2[C@@H](c2ccc(OCCO)cc2)[C@]12C(=O)Nc1ccc(C#CC3(O)CCCCCC3)cc12,0.564,-3.3 (inactive),0.15 (inactive),-0.329 (inactive),0.566 (inactive),0.618,0.108,0.406,0.564,1.31,0.803 (inactive),0.523,2.48 (inactive),1.54 (inactive),-0.441 (inactive),0.311 (inactive),0.977,1.94 (inactive),1.18 (inactive),0.902
CC(C)C[C@@H]1NC(=O)[C@@]23C(=O)N[C@@H](Cc4ccccc4)C2[C@H](C)[C@@]2(C)O[C@H]2C3/C=C/C/C=C\CNC(=O)CNC1=O (stereo not given in full),-0.0717,-1.91 (inactive),0.0738 (inactive),-1.05 (inactive),-0.767 (inactive),0.228,-0.179,-0.507,0.939,0.214,-0.815 (inactive),-0.0832,0.917 (inactive),0.0107 (inactive),-0.023 (inactive),0.329 (inactive),0.208,1.82 (inactive),1.2 (inactive),-0.441
C[N+](C)(C)CCCC[C@@H]1NC(=O)[C@@H]2C[C@H](C(=O)NCc3ccc(F)cc3)[C@H](c3ccc(O)cc3)N2C1=O,-0.176,-0.0669 (inactive),-1.22 (inactive),0.692 (inactive),0.663 (inactive),-0.369,-0.0963,0.965,0.729,1.64,-0.7 (inactive),-0.0186,0.936 (inactive),0.376 (inactive),-1.65 (inactive),0.104 (inactive),0.567,0.274 (inactive),0.22 (inactive),1.17
CC(C)NC(=O)[C@@]1(C)c2ccccc2C(=O)N(Cc2ccccc2)[C@H]1c1ccc(CO)cc1,-0.442,-2.24 (inactive),0.0156 (inactive),-0.592 (inactive),-1.08 (inactive),-1.23,-0.312,0.654,1.39,0.504,1.31 (inactive),-0.0796,4.68 (inactive),-0.883 (inactive),-0.171 (inactive),-0.851 (inactive),1.64,-1.34 (inactive),0.485 (inactive),0.872
OCCCC1=CC(c2ccc(CN3CCCC3)cc2)N(Cc2cccc(OC(F)(F)F)c2)CC1 (stereo not given),-0.131,-9.01 (active),0.697 (inactive),-0.0884 (inactive),0.593 (inactive),-0.69,-0.0791,0.265,-0.165,0.365,-2.64 (inactive),0.286,3.61 (inactive),0.935 (inactive),0.524 (inactive),0.749 (inactive),-0.791,-5.61 (inactive),-2.06 (inactive),-2.16
COC(=O)[C@@]1(Cc2ccc(OC)cc2)[C@H]2c3cc(C(=O)N4CCCC4)n(Cc4ccc(C(F)(F)F)nc4)c3C[C@H]2CN1C(=O)c1ccccc1,0.426,-2.36 (inactive),0.361 (inactive),-0.372 (inactive),0.945 (inactive),-0.012,0.225,0.866,0.52,-0.246,-2.07 (inactive),-0.0647,6.38 (inactive),4.52 (inactive),0.746 (inactive),3.37 (inactive),-0.249,0.101 (inactive),0.564 (inactive),0.63
COCCCNC(=O)[C@@]1(CCC(=O)OC(C)(C)C)COC(c2ccc(OCCCO)cc2)=N1,0.23,-1.7 (inactive),-0.126 (inactive),0.195 (inactive),0.706 (inactive),0.905,0.204,0.589,1.4,-0.98,0.42 (inactive),0.205,23.6 (active),4.91 (inactive),0.873 (inactive),0.766 (inactive),-0.169,-2.51 (inactive),0.195 (inactive),-0.0784
COCCCNC(=O)[C@@]1(Sc2ccc(C)cc2)CC(=O)N(Cc2ccccc2C(F)(F)F)[C@@H]1c1ccc(CO)cc1I,-0.249,-0.818 (inactive),0.86 (inactive),-0.0888 (inactive),0.421 (inactive),-0.503,-0.111,-1.5,-0.642,-1.02,0.0516 (inactive),0.112,2.06 (inactive),0.786 (inactive),0.385 (inactive),0.377 (inactive),-0.248,0.843 (inactive),-1.01 (inactive),2.49
COc1ccc(C(O)C2C=CC3C(=O)N(C)C(=O)C3N2N(c2ccccc2)c2ccccc2)cc1 (stereo not given),0.0865,0.522 (inactive),0.219 (inactive),0.629 (inactive),0.517 (inactive),1.35,0.105,0.153,0.368,-0.176,-1.3 (inactive),0.363,2.07 (inactive),1.14 (inactive),0.509 (inactive),0.974 (inactive),-0.478,-0.685 (inactive),-2.05 (inactive),-0.77
COc1ccc([Si](C)(C)[C@@H]2[C@@H](CC(=O)N3Cc4ccccc4C[C@H]3CO)O[C@]3(C(=O)N(Cc4ccc(N5CCOC5=O)cc4)c4ccccc43)[C@H]2C)cc1,-0.0088,-4.75 (inactive),-0.081 (inactive),0.949 (inactive),-0.888 (inactive),-0.0492,-0.128,0.438,0.702,1.96,0.378 (inactive),-0.0868,8.18 (active),1.59 (inactive),0.374 (inactive),0.892 (inactive),0.982,0.393 (inactive),1.15 (inactive),1.88
